# From ChEMBL document CHEMBL3988442, “University of Dundee, Small-Polar-MMV Screening Library” (2021)
# The whole screen tested about 48,000 compounds, of which about 13,000 (27%) showed an effect of 50% or more. The list shows a part of the results.
# Test system: Wolbachia pipientis
# Experiment: Anti-Wolbachia Cell-Based Screen
# Assay type: functional
# Parameters: scale not given: in the data most compounds retested in dose-response had high values
# Conditions: 5 µM
row,Structure (SMILES),Percent Effect [%]
1,Cc1occc1C(=O)N1CCCC1c1ccc(C(=O)N2CCOCC2)s1 (centres undefined),1.721
2,Cc1nc(CCC(N)=O)cc(C2CCCN2S(C)(=O)=O)n1 (centres undefined),118
3,Cc1ccnc(NC(=O)C2CCCO2)c1 (centres undefined),0.6753
4,Cl.N#Cc1ccc(NC(=O)C2CSCN2)cc1 (centres undefined),137.5
5,CCN(Cc1ccncc1)C1CCCN(Cc2ccc(F)cc2OC)C1 (centres undefined),-6.511
6,CCOCc1cncc2c1CCN(C(=O)c1cccc(C#N)c1)C2,8.725
7,O=C(NC(C(=O)Nc1cc[nH]n1)c1ccccc1)C1CCC1 (centres undefined),-26.62
8,NC(=O)CC1CCCCN1C(=O)c1ccc2cc[nH]c2c1 (centres undefined),-8.838
9,CCOc1ccc(C2CC(=O)NCc3nc(N)sc32)cc1CO (centres undefined),4.923
10,COc1ccc2nc(C)c(C(=O)NCCN3CCS(=O)(=O)CC3)cc2c1,7.609
11,CCN(CC)S(=O)(=O)N(C)Cc1ccc2c(c1)OCCO2,104.5
12,CN(C)CC(c1ccccc1)N(C)C(=O)c1cccc(NCC(=O)O)c1 (centres undefined),104.1
13,COCCCN(C)Cc1nc2c(cnn2C)c(=O)[nH]1,-7.298
14,COc1ccccc1-c1ncc(CN2CCCC(CCC(N)=O)C2)s1 (centres undefined),16.75
15,NCC1Cc2cc(Cl)cc(-c3cncc(C(=O)N4CCCCC4)n3)c2O1 (centres undefined),0.4481
16,Cc1nnn2c1COCC(CNC(=O)c1cnoc1C)C2 (centres undefined),-0.1551
17,O=C(CSCc1ccccn1)N(Cc1ccsc1)C1CC1,-10.63
18,Cc1oncc1C(=O)N1CCc2ncnc(-c3cnn(C)c3)c2CC1.O=C(O)C(F)(F)F,102.6
19,CCN(Cc1ccoc1)C(=O)NC1CCN(CC=C(C)C)CC1,-3.465
20,CCc1nnc(CN(C)Cc2cccc(C(=O)Nc3cnn(C)c3)c2)o1,-6.481
21,CC(C)(C)n1ncc2c1CCCC2NCc1cccc2c1OCO2 (centres undefined),3.56
22,CN1CC(=O)N(c2cccnc2)Cc2c(NC3CC3)ncnc21,103.4

row,Structure (SMILES),Percent Effect [%]
1,Nc1nc2c(c(N3CCCC3)n1)CCN(Cc1ccccn1)CC2,7.613
2,c1ccc(Cn2cncn2)c(CNCC2CNc3ccnn3C2)c1 (centres undefined),4.151
3,CC(=O)Nc1ccc2nc(CN(C)Cc3noc(C)n3)ccc2c1,88.54
4,CC(C)CCOc1ccc(C(C)NC(=O)Cn2cccnc2=O)cc1 (centres undefined),-2.548
5,COCCNC(=O)c1cc(S(=O)(=O)N2CCCC2)cs1,6.896
6,Cc1ccc(C(=O)N2CCN(c3ccnc4ccsc34)CC2)o1,5.784
7,CCc1ccccc1OCCN1CC[C@@]2(O)CCNC[C@H]2C1,3.949
8,Cc1cccc(-c2nc(CN(Cc3cccs3)CC3CCCO3)no2)c1 (centres undefined),0.4556
9,CC(C)CCNC(=O)CCc1ccnc2ccccc12,-1.133
10,Cl.O=C(NCc1ccc(F)cc1)N1CCN(CC(O)C2CC2)CC1 (centres undefined),111
11,O=S(=O)(NCC1(O)CCOc2ccccc21)c1ccc(Cl)s1 (centres undefined),-0.7436
12,Cc1ccccc1CN1CCN(C(C)c2nc(C3CC3)no2)CC1 (centres undefined),114.1
13,O=C(NCc1c(F)cccc1F)C1CN(C(=O)c2cnccn2)C1,-2.814
14,CN(Cc1csc(-c2ccccc2)n1)C(=O)CCNS(C)(=O)=O,-10.81
15,Cc1noc(CNC(=O)NCCc2ccc(Cl)cc2)n1,-5.738
16,CN1CCN(c2cc(CNC(=O)c3ccc(=O)n(C)c3)ccn2)CC1,6.282
17,C[S+]([O-])c1ccc(CNc2ccc(F)cc2OC(F)F)cc1 (centres undefined),0.9094
18,Cc1ncc(CNc2ccc(C(=O)NCc3ccco3)cc2C)s1,-10.56
19,CC(=O)c1ccc(OCC(=O)NS(=O)(=O)c2ccc(Cl)s2)cc1,1.494
20,CCc1ccc(NC(=O)N2Cc3c(CN(C)C)nn(C)c3C2)cc1.O=C(O)C(F)(F)F,-20.31
21,COc1ncccc1-c1nc(-c2ccccn2)nn1C1CCS(=O)(=O)C1 (centres undefined),10.63
22,CO[C@H]1CC[C@H]2[C@H]1OCCN2Cc1ccc(F)c(F)c1.O=C(O)C(F)(F)F,110.9

row,Structure (SMILES),Percent Effect [%]
1,CN1N=C(C(=O)NCc2ccc3c(c2)CCCN3C)CCC1=O,13.95
2,CN1CCC(c2n[nH]c(=O)n2-c2cccc(Cl)c2)CC1,-11.2
3,COC(=O)N1CCc2ccccc2C1C(=O)NCC(F)(F)F (centres undefined),5.157
4,O=C(O)c1ccccc1C1CCN(Cc2ccc(-c3cc[nH]n3)o2)C1 (centres undefined),111.1
5,Cc1cc(N(C)Cc2ccsc2)n2nc(C)c(C)c2n1,-6.917
6,O=C(O)C(F)(F)F.O=C([C@@H]1CCO[C@@H]2CCN(CCc3ccccc3)C[C@@H]21)N1CCCC1,117.3
7,Cc1nnc2n1CC(CNCc1nc(-c3cccs3)no1)CC2 (centres undefined),-7.356
8,Fc1cccc(CN2CCC(c3noc(-c4ccccn4)n3)CC2)c1F,179
9,CC(NS(C)(=O)=O)C(=O)Nc1ccc2oc(C3CC3)nc2c1 (centres undefined),-12.46
10,O=C(O)C(F)(F)F.O=C(c1ccco1)N1CC[C@@H]2CN(C3CCOCC3)CCO[C@@H]2C1,107.9
11,COc1cc(CN2C[C@@H]3CNC(=O)[C@H](C)[C@@H]3C2)cc(OC)c1,103.5
12,COCC1CN(C(=O)COc2ccc(C)cc2)Cc2cn(C)nc21.O=C(O)C(F)(F)F (centres undefined),-4.21
13,C=Cn1ncc(CN2C[C@@H]3CCCN3C[C@H]2CCSC)c1C,-0.7089
14,COc1ccc(C)cc1NC(=O)Cn1nc(C)c(C#N)c1N,-0.6679
15,CCc1nc(CCNC(=O)NC2CCC(=O)N(C)C2)sc1C (centres undefined),-4.769
16,Cc1cc(S(=O)(=O)NCC(O)c2sccc2C)ccc1F (centres undefined),4.369
17,c1coc(-c2noc(CN3CCCC(Cn4cncn4)C3)n2)c1 (centres undefined),-0.1927
18,Cc1nc2c(c(NC(C)c3nnn[nH]3)n1)Cc1ccccc1OC2 (centres undefined),97.46
19,COCCNC(=O)NCCc1cccc(OC)c1O,-1.079
20,CNC(=O)CCc1cc(C2CCCN2C(=O)CO)nc(C)n1 (centres undefined),135.9
21,Cc1ccc(-c2c(C(=O)NC3CCN(C)CC3)csc2C)cc1,4.532
22,COc1ccc(Br)cc1CCC(=O)N1CCCC1,-8.693

row,Structure (SMILES),Percent Effect [%]
1,Cc1[nH]ncc1CCCNC(=O)Nc1ccccc1,-6.052
2,CSCC(CCO)NC(=O)Nc1cc(C)ccc1C (centres undefined),-5.082
3,CCOCc1cccc(S(=O)(=O)N2CCSCC2)c1,5.017
4,O=C(c1cc2c(s1)CCCCC2)N1CCC(c2ncc[nH]2)CC1,88.07
5,O=C(NCCn1ccnc1)c1cc(Br)c[nH]1,-7.332
6,COc1ccc([C@@H]2CN(c3cc(C(=O)O)ccn3)C[C@H]2N(C)C)cc1,-11.81
7,Cc1occc(=O)c1OCc1noc(C(=O)NC(C)C)n1,81.24
8,C[C@@H]1CN(C(=O)c2ccc[nH]2)C[C@]12CCN(CCN1CCCC1)C2=O.O=C(O)C(F)(F)F,108.3
9,CCc1ccccc1OC1CN(C(=O)CN(C)Cc2ccncc2)C1,0.8406
10,Cc1cnccc1CN(C)Cc1c[nH]nc1-c1ccc(F)cc1F,-6.627
11,O=C1[C@H]2CC[C@H](CN(S(=O)(=O)c3ccccc3)C2)N1Cc1cscn1,20.83
12,O=S(=O)(Cc1c(F)cccc1Cl)Cc1nnnn1C1CC1,95.69
13,Cc1cc(CN2CCN(c3nn4cc(C)nc4s3)CC2)on1,9.459
14,CC(=O)NC1CCN(C(=O)Nc2ccc(SC(F)F)cc2)CC1,1.325
15,CNC(=O)CCc1cc(C)nc(C2CCN(C(=O)CN(C)C)CC2)c1,154.4
16,O=S(=O)(c1ccc2c(c1)OCCO2)N1CCc2ccccc2C1,119.9
17,CN(CCO)Cc1nnc(C2CCN(C[C@H]3[C@@H]4CNC[C@@H]43)CC2)n1C,-4.687
18,CN1CC2(CNCCN(C(=O)Nc3ccccc3)C2)CC1=O.O=C(O)C(F)(F)F (centres undefined),-22.36
19,COc1ccc(C(=O)N2CCCCC2c2nc(C)cs2)nn1 (centres undefined),-5.655
20,C/C(NC(=O)c1cccs1)=C1\C(=O)C[C@@H]2[C@H]1C2(C)C,112.6
21,Cn1cnc(S(=O)(=O)N2CCO[C@H]3[C@H](OCC4CC4)CC[C@@H]32)c1,-0.8778
22,O=C(O)C(F)(F)F.c1cncc(-c2ccc3c(c2)C2(CC3)CCN(c3nncs3)CC2)c1,7.623

row,Structure (SMILES),Percent Effect [%]
1,Cc1csc(N2CCN(C(=O)CCc3nccs3)CC2)n1,0.8841
2,Brc1cc(CNCc2nnc3n2CCC3)cs1.Cl,-5.919
3,CN(Cc1ccc(F)cc1)C(=O)NCc1nnc2n1CCCCC2,-12.53
4,CCCN(Cc1cccnc1)C(=O)C1CCS(=O)(=O)CC1,-18.37
5,CCOc1cccc(CNc2cnn(CC(C)C)c2CC)c1,-19.91
6,OCC(CO)Nc1ccc2ccc(Cl)c(Cl)c2n1,21.88
7,Cc1ccc(CN2CC(C(=O)Nc3ccccc3)C3(CCOCC3)C2)o1.O=C(O)C(F)(F)F (centres undefined),17.76
8,CCOc1ccc(C(=O)N2Cc3cnc(CC(C)C)nc3C2)o1,-22.23
9,Cc1cc(F)cc(S(=O)(=O)NCCCN2CCC(O)CC2)c1,17.75
10,CCOC(=O)N1CCC(C(=O)Nc2nnc(C(F)(F)F)[nH]2)CC1,5.698
11,Cc1oc(C(=O)O)cc1S(=O)(=O)Nc1cccc(-c2nccs2)c1,2.887
12,COc1cccc(OCCNCc2ccccc2)c1.O=C(O)C(=O)O,105.9
13,COC(=O)C1CCN(C(=O)c2ccc(N(C)S(C)(=O)=O)c(C)c2)CC1,-6.417
14,CN(Cc1cccnc1)[C@@H]1CN(C(=O)NC2CC2)[C@@H]2CCCO[C@H]12.O=C(O)C(F)(F)F.O=C(O)C(F)(F)F,101
15,COc1ccc(C(=O)NCC(=O)N(Cc2ccsc2)C2CC2)cc1OC,-17.21
16,CCc1nc2c(N3CCC4(CC3)CNC(=O)C4)ncnc2o1,4.745
17,Cc1cc(N(C)C)nc(C2COCCN2Cc2csc(C)n2)n1 (centres undefined),76.41
18,CCCc1nc(C)cc(NCCc2nnc(N)s2)n1,113
19,CCCC1c2cccn2CCN1S(=O)(=O)N1CCOCC1 (centres undefined),118.3
20,O=C(CCc1nccs1)N1CCN(c2ccc(Br)cn2)CC1,15.4
21,COc1ccc(C(C(=O)O)N(C)CCN2CCOCC2)c(C)c1 (centres undefined),5.185
